# Tests used:
# Assay in all cases: DAPPL (digital affinity profiling via proximity ligation, sequencing); 10 mM Tris-HCl pH 7.5, 50 mM NaCl, 1 mM DTT, 4% glycerol, room temperature, 30 min; GST-TFs on glutathione beads, 16-mer random dsDNA library, 0.1% formaldehyde crosslink after washing; high values mean tight binding
# [1] = target: T1, FEV (Homo sapiens, UniProt Q99581 1-238); settings: protein: recombinant; tags: N-terminal GST; dsDNA, one strand shown
# T1 sequence: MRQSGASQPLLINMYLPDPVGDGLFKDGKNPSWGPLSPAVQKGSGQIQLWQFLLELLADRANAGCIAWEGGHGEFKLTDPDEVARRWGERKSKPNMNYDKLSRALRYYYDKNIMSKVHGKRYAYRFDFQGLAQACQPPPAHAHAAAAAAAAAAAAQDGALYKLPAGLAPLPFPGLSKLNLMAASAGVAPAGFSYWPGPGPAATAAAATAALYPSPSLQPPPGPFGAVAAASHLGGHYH
# Method in brief: (§1)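 In yeast, human transcription factors were expressed with a GST fusion, then pulled down on glutathione beads and given DNA barcodes. Pooled with a tag-only sample, they were exposed to 200 nmole of a 16-mer random double-stranded DNA library (Tris/NaCl/DTT/glycerol buffer, room temperature, 30 min), washed, crosslinked with 0.1% formaldehyde, proximity-ligated using BsaI/T4 ligase for 1 h at 37 °C, PCR-amplified and read on an Illumina NextSeq500. Each hexamer's frequency of reads for a factor, divided by the matching frequency for the tag-only sample, gives the binding signal.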
# [2] = target: ETV5 (Homo sapiens, UniProt P41161 1-510); settings: protein: recombinant; tags: N-terminal GST; dsDNA, one strand shown
# Method in brief: as §1
# [3] = target: HSF1 (Homo sapiens, UniProt Q00613 1-529); settings: protein: recombinant; tags: N-terminal GST; chain copies: 3; dsDNA, one strand shown
# Method in brief: as §1
# [4] = target: T2, SPIC (Homo sapiens, UniProt Q8N5J4 1-248); settings: protein: recombinant; tags: N-terminal GST; dsDNA, one strand shown
# T2 sequence: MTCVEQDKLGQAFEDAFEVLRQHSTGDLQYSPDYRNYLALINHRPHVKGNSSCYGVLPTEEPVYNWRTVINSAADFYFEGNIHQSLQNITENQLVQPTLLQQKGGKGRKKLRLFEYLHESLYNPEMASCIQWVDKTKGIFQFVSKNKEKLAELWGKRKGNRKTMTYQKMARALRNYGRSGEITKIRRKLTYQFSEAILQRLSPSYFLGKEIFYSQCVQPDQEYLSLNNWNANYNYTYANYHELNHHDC
# Method in brief: as §1
# [5] = target: ELF4 (Homo sapiens, UniProt Q99607 1-663); settings: protein: recombinant; tags: N-terminal GST; dsDNA, one strand shown
# Method in brief: as §1
# [6] = target: T3, ELK4 (Homo sapiens, UniProt P28324-2 1-405); settings: protein: recombinant; tags: N-terminal GST; dsDNA, one strand shown
# T3 sequence: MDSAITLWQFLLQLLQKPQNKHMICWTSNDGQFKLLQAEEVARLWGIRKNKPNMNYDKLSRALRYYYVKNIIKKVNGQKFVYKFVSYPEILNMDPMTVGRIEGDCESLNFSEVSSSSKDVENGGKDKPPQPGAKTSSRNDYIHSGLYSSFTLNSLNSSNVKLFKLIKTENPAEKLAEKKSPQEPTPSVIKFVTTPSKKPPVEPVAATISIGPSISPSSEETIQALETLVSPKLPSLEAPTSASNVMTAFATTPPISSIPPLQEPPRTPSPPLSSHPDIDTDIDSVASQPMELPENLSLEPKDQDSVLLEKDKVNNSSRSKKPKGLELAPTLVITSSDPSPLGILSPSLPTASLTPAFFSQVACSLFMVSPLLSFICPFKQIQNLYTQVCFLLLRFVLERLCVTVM
# Method in brief: as §1
# [7] = target: T4, ETV2 (Homo sapiens, UniProt O00321 1-342); settings: protein: recombinant; tags: N-terminal GST; dsDNA, one strand shown
# T4 sequence: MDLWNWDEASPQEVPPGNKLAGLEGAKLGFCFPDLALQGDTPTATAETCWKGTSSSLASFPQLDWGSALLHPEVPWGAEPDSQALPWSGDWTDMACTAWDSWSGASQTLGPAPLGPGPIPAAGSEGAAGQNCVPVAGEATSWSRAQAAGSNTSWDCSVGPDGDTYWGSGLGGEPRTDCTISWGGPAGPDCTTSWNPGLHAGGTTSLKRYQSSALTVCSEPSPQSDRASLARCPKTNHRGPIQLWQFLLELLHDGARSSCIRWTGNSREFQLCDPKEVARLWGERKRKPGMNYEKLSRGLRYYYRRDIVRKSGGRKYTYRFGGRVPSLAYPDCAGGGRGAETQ
# Method in brief: as §1
# [8] = target: T5, ELF3 (Homo sapiens, UniProt P78545 1-371); settings: protein: recombinant; tags: N-terminal GST; dsDNA, one strand shown
# T5 sequence: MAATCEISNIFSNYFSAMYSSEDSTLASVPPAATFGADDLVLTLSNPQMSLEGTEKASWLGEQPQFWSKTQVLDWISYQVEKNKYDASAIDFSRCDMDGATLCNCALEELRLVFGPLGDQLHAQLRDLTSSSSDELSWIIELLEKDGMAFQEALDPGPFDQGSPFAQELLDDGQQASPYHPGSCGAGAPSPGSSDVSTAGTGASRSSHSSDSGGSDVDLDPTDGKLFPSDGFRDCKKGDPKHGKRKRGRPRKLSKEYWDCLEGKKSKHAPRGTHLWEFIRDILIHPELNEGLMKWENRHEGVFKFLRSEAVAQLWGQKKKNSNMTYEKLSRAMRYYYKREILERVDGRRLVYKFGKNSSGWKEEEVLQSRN
# Method in brief: as §1
# [9] = target: CRX (Homo sapiens, UniProt O43186 1-299); settings: protein: recombinant; tags: N-terminal GST; dsDNA, one strand shown
# Method in brief: as §1
# [10] = target: ETV1 (Homo sapiens, UniProt P50549 1-477); settings: protein: recombinant; tags: N-terminal GST; dsDNA, one strand shown
# Method in brief: as §1
# Chain of ELF4 (Q99607 whole entry): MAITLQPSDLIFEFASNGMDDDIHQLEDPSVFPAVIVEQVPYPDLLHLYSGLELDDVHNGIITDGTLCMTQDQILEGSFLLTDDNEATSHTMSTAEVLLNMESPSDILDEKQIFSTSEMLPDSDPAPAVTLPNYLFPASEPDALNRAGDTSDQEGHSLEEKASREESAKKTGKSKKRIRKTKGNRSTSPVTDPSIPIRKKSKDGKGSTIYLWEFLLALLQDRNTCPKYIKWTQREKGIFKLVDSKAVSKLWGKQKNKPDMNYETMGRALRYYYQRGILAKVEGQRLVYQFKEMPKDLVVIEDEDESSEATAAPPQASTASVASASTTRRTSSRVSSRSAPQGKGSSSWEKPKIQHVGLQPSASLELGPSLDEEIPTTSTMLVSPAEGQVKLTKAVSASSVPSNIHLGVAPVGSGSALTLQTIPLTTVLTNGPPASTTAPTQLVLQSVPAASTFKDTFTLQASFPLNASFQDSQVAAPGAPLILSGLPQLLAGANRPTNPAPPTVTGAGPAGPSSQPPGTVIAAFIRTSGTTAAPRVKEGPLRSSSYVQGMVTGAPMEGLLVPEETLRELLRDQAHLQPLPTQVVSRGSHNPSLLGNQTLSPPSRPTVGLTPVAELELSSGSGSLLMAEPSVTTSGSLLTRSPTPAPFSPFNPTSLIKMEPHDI
# Chain of ETV5 (P41161 whole entry): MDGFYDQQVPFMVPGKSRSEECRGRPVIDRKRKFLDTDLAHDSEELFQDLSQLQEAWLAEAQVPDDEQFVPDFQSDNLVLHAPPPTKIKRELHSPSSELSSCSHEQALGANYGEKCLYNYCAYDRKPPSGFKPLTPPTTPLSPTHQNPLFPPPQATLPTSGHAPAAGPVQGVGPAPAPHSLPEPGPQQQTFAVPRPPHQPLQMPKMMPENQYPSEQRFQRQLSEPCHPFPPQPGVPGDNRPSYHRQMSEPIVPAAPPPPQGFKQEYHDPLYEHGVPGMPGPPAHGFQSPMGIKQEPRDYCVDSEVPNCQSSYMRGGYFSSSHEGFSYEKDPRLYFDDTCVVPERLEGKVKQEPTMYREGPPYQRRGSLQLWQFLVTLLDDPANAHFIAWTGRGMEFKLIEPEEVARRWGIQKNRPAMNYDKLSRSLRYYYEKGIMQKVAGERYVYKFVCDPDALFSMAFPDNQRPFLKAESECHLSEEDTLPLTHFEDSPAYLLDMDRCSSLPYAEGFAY
# Chain of HSF1 (Q00613 whole entry): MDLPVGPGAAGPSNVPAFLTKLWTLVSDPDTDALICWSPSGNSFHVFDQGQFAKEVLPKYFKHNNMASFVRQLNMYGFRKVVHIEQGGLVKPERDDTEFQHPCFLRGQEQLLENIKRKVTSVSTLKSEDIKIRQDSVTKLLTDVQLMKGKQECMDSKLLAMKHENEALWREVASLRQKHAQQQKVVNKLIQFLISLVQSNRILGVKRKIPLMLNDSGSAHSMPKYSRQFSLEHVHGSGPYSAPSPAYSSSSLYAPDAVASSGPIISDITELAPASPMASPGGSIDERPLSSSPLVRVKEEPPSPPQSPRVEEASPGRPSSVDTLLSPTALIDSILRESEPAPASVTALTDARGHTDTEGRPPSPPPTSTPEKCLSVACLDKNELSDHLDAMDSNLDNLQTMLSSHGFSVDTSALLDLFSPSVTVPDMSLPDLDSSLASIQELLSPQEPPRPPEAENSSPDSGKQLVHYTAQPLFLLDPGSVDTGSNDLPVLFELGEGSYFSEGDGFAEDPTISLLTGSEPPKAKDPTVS
# Chain of ETV1 (P50549 whole entry): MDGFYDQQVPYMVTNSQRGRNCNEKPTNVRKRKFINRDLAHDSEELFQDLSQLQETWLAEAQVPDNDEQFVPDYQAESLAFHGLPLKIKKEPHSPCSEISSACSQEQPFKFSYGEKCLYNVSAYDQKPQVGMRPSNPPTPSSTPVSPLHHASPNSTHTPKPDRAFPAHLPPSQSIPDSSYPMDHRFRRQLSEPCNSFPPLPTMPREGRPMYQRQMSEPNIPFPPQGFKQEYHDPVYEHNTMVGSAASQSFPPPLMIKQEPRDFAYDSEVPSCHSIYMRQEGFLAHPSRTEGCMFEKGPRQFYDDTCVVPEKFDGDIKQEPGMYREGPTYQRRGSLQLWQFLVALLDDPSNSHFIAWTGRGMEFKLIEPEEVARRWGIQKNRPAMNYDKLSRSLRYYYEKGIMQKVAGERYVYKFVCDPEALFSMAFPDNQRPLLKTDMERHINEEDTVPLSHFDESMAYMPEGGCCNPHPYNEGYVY
# Chain of CRX (O43186 whole entry): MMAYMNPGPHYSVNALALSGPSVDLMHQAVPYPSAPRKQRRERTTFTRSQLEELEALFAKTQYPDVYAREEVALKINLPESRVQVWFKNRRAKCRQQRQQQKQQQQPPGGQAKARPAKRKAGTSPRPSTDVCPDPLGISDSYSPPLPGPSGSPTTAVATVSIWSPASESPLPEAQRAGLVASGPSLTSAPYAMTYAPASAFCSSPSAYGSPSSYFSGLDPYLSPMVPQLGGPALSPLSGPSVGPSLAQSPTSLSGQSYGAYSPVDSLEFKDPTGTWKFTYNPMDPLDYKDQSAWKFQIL
sequence,measurement,setting,value
ACTTCT,binding signal,[1],"1.4 fold enrichment (6-mer frequency, TF over GST control)"
same,binding signal,[2],"1.45 fold enrichment (6-mer frequency, TF over GST control)"
same,binding signal,[3],"2.1 fold enrichment (6-mer frequency, TF over GST control)"
same,binding signal,[4],"1.47 fold enrichment (6-mer frequency, TF over GST control)"
same,binding signal,[5],"1.49 fold enrichment (6-mer frequency, TF over GST control)"
same,binding signal,[6],"1.83 fold enrichment (6-mer frequency, TF over GST control)"
same,binding signal,[7],"1.37 fold enrichment (6-mer frequency, TF over GST control)"
same,binding signal,[8],"1.45 fold enrichment (6-mer frequency, TF over GST control)"
same,binding signal,[9],"1.55 fold enrichment (6-mer frequency, TF over GST control)"
same,binding signal,[10],"1.47 fold enrichment (6-mer frequency, TF over GST control)"

# Reference: article PMC7862700, “An all-to-all approach to the identification of sequence-specific readers for epigenetic DNA modifications on cytosine”
